PubChem BioAssay (EPA / NIEHS)
Records with an inconclusive call do not appear. The source made the active and inactive calls. The calls were made as follows, unless noted: active = hit-call score of the fitted dose curve at least 0.9, where 1 is the maximum; inactive = score below 0.9.

What was measured:
[1] = CCTE_Shafer_MEA_acute_network_burst_percentage: CCTE's Neural Acute Assay for Percentage of Network Bursts, Shafer Lab (AID 2284022);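 also: curves fitted for loss so actives lower network burst percentage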
Summary of the method: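 Rat primary cortical neuron networks on 48-well MEA plates, DIV 13 or 15, treated acutely with compound (0.03-40 uM, at least three wells). Percent of spikes within network bursts compared between 40-min recordings before and during exposure at 37 C, expressed as percent change.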

[2] = CCTE_Shafer_MEA_acute_cross_correlation_area: CCTE's Neural Acute Assay for Area of Cross Correlation, Shafer Lab (AID 2284024);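 also: curves fitted for loss of cross-correlation area so actives lower synchrony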
Summary of the method: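 Rat primary cortical neurons on 48-well MEA, DIV 13 or 15; compounds 0.03-40 uM. Baseline and post-exposure 40 min recordings at 37 C; percent change in area under pooled inter-electrode cross-correlation near zero lag, relative to DMSO.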

[3] = CCTE_Shafer_MEA_acute_cross_correlation_HWHM: CCTE's Neural Acute Assay for Cross Correlation at Half Width at Half Maximum, Shafer Lab (AID 2284026);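 also: percent change per well from pre-dose baseline in spike cross-correlogram half width; hits are a decrease in cross-correlogram half width relative to DMSO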
Summary of the method: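 Rat primary cortical neurons on 48-well MEA plates; 40-min baseline and 40-min post-exposure recordings at 37 C on DIV 13 or 15, compounds 0.03-40 uM. Spikes detected at 8x rms noise; percent change in cross-correlogram HWHM per well vs baseline.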

[4] = CCTE_Shafer_MEA_acute_synchrony_index: CCTE's Neural Acute Assay for Synchrony, Shafer Lab (AID 2284027);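 also: network synchrony index of spontaneous spiking in primary rat cortical neurons on MEAs; fitted for loss of signal so actives lower synchrony relative to DMSO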
Summary of the method: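 Acute exposure of rat primary cortical neurons (DIV 13 or 15) at 0.03-40 uM. Synchrony index, 40 min before vs after, as % change relative to DMSO control.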

[5] = biological target: Estrogen receptor (Homo sapiens) (UniProt P03372); experiment: CCTE_Deisenroth_AIME_384WELL_LUC_Active: CCTE's 384-well Estrogen Receptor Transactivation Assay with AIME metabolic competence (ERTA luciferase; metabolism positive), Deisenroth Lab (AID 2284030; active = hit-call score of the fitted dose curve at least 0.9, where 1 is the maximum)
Sequence of Estrogen receptor (Homo sapiens) (P03372 whole entry, looked up): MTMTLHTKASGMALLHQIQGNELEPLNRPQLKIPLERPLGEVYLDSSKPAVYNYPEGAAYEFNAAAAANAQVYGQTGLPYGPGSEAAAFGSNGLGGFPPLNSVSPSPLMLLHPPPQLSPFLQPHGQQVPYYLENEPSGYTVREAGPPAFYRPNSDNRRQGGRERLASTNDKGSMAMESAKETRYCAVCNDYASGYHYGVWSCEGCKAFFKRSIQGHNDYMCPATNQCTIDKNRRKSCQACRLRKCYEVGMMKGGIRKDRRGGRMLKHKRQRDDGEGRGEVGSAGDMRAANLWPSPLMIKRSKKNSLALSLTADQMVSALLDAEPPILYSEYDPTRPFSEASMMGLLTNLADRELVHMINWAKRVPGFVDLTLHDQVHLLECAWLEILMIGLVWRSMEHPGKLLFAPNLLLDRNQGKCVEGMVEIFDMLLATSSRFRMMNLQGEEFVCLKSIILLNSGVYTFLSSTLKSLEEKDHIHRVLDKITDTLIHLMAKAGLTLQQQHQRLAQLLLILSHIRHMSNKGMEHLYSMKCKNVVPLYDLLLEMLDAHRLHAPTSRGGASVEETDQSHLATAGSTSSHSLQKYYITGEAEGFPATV
Summary of the method: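 Chemicals (10-point, 0.002-200 uM) were first incubated 2 hours with alginate-immobilized induced male Sprague Dawley rat liver S9. The conditioned medium was then applied to VM7Luc4E2 cells for 24 hours, with ER luciferase induction read by luminescence relative to 17beta-estradiol.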

[6] = CCTE_Shafer_MEA_dev_firing_rate_mean: CCTE's Neural Network Formation Assay for Mean Firing Rate, Shafer Lab (AID 2284031);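 also: AUC of well mean spike rate recorded on DIV 5 7 9 and 12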;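 as to AC50: curve fitted for loss of firing so AC50 reflects decreased mean firing rate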
Summary of the method: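 Extracellular spike frequency, AUC over DIV 5–12 recordings, in rat cortical neuron MEA cultures dosed from plating; loss direction vs DMSO.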

Measured: AC50

Cn1c(=O)c2[nH]cnc2n(C)c1=O
inactive: [1] | [2] | [3] | [4]

CCc1ccc(O)c(C(C)(C)C)c1
inactive: [1] | [2] | [3] | [4]

C=CCc1cc(S(=O)(=O)c2ccc(O)c(CC=C)c2)ccc1O
inactive: [1] | [2] | [3] | [4]

COCc1nnc(-c2ccc[n+]([O-])c2)n1-c1c(Cl)c(Cl)cc2[nH]c(=O)c(=O)[nH]c12
inactive: [2]
active: [1] 29.2 µM | [3] 8.51 µM | [4] 14.7 µM

CC(=O)c1ccccc1
inactive: [5]

CCCCCCCC/C=C\CCCCCCCC(=O)OC[C@@H](O)[C@H]1OC[C@H](O)[C@H]1O
inactive: [1] | [2] | [3] | [4]

CC[C@H](C)C(=O)O[C@H]1C[C@H](O)C=C2C=C[C@H](C)[C@H](CC[C@@H](O)C[C@@H](O)CC(=O)O)[C@H]21
not listed: [5]
inactive: all other assays above

c1ccc2cc3ccccc3cc2c1
active: [1] 0.003 µM | [2] 0.00687 µM
inactive: [3] | [4] | [6]

COc1cc2c(c(OC)c1OC)-c1ccc(OC)c(=O)cc1[C@@H](NC(C)=O)CC2
active: [1] 4.03 µM | [6] 0.0179 µM
inactive: all other assays above

CC(C)CCCCCCOC(=O)C1CCCCC1C(=O)OCCCCCCC(C)C (configuration not stated)
inactive: [5]

OC(CCl)CCl
inactive: [1] | [2] | [3] | [4]

CCCCC(CC)C(=O)OCCOCCOCCOC(=O)C(CC)CCCC (configuration not stated)
not listed: [6]
inactive: all other assays above
